Data from PubChem BioAssay (NCATS).
Inconclusive results are not listed. Activity calls are given as the source filed them. Calls come from the whole dose curve; as a rule, active = well fitted inhibition curve with a large enough effect; inconclusive = small, poorly fitted or top-dose-only effect; inactive = flat fitted curve, though single readings scatter.
Potency is the fitted concentration of half-maximal effect.

What follows are compounds tested on Zika virus NS2B-NS3 protease (assay: Primary screen GU AMC qHTS for Zika virus inhibitors (AID 1347154; note: nearly all actives have a fitted effect of over 70% in size;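 for activity change, negative = inhibition: 0% = no-inhibitor control and -100% = no-enzyme control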)). Conditions: Zika NS2B-NS3 unlinked protease, AMC fluorogenic substrate; series mostly up to 54.1 µM; activity change, negative = inhibition: at the top concentration.
Excerpt: Avindra Nath, Ph.D., National Institute of Neurological Disorders and Stroke (NINDS), Bethesda, MD
Radhakrishnan Padmanabhan, Ph.D., Georgetown University (GU), Washington D.C.
Zika Virus causes congenital defects, including microcephaly and is associated with Guillain-Barre syndrome, eningoencephalitis and myelitis in infected adult. […] Using a target-based approach, we hope to establish a screening paradigm to uncover novel, cell-active NS2B-NS3 protease (Zika Virus) specific inhibitors from NCATS' collection of small molecules using qHTS.
Early Translation Branch (ETB)
National Center for Advancing Translational Sciences (NCATS), Rockville, MD
National Institute of Health (NIH), Bethesda, Maryland
Padmanabhan lab provided the NS2B hydrophilic domain and NS3 protease domain in a noncovalent complex used for the unlinked assay. Control compound aprotinin is obtained from Thermo Scientific (#78432; Waltham, Massachusetts). NS2B-NS3 AMC substrate (Bz-Nle-Lys-Arg-Arg-AMC; Nle-KRR-AMC) purchased from Bachem (#I-1995; Torrance, CA). Ac-VKTGKR-AMC purchased from Genscript or Bachem, Ac-FAAGKR-AMC purchased from Genscript, Ac-GLVKRR-AMC purchased from Genscript, Ac-LKKR-AMC purchased from Genscript.
GU AMC unlinked NS2B-NS3 protease qHTS protocol
Briefly, 3 microL of Zika virus unlinked NS2B-NS3 protease (25 nM for linked final concentration), in assay buffer (10 mM Tris-HCl pH 8.0 with 0.01% Tween 20) was dispensed into a 1,536-well solid-bottom black plate (Greiner Bio One, Monroe, NC). […] Plates were then read immediately on a ViewLux High-throughput CCD imager (PerkinElmer, Waltham, MA) equipped with standard UV fluorescence optics (340(30) nm excitation, 450(20) nm emission) then incubated (room temperature, protected from light) for 15 minutes (~20% conversion). The change in fluorescence intensity over the 15-minute reaction period was normalized against no-inhibitor and no-enzyme controls and the resulting percent inhibition data were fitted to a 4-parameter Hill equation. Aprotinin was used as the intraplate control.
In the case of COc1ccc(CCC(C)=O)cc1, the “activity change, negative = inhibition” value was -1.73% (inactive).
CC(C)(C)C1CCC(CC2=C(O)c3ccccc3C(=O)C2=O)CC1 (stereo not given) was tested, and the “activity change, negative = inhibition” value was -0.73% (inactive).
For CC(C)(C)c1ccc(O)c(O)c1, the “activity change, negative = inhibition” value was -10.2% [at 104 µM] (inactive).
In the case of CN1C(=O)c2ccccc2C1=O, the “activity change, negative = inhibition” value was 1.93% [at 104 µM] (inactive).
CCCC(=O)O[C@]1(C(=O)CC)CC[C@H]2[C@@H]3CCC4=CC(=O)CC[C@]4(C)[C@H]3[C@@H](O)C[C@@]21C was tested, and the “activity change, negative = inhibition” value was -5.29% (inactive).
For O=C1OC2(c3ccccc31)c1cc(I)c(O)c(I)c1Oc1c2cc(I)c(O)c1I, the Potency was 16.1 µM (active).
CCC1(c2cnc[nH]2)Cc2ccccc2C1 was tested, and the “activity change, negative = inhibition” value was -16.4% (inactive).
In the case of Cc1cccc(C)c1NC(=O)c1ccc(N)cc1, the “activity change, negative = inhibition” value was 0.553% (inactive).
Cc1coc2ccccc2c1=O was tested, and the “activity change, negative = inhibition” value was -1.28% (inactive).
Cc1oc(-c2ccccc2)nc1CCC(=O)c1ccc(CC2SC(=O)NC2=O)cc1 (stereo not given) was tested, and the “activity change, negative = inhibition” value was -18.3% (inactive).
With Nc1nc(=O)n([C@@H]2O[C@H](CO)[C@@H](O)[C@@H]2F)cc1I the “activity change, negative = inhibition” value was 2.97% (inactive).
With C=CC[N+]1([C@H]2C[C@H]3[C@@H]4CC[C@H]5C[C@H](OC(C)=O)[C@@H](N6CCCCC6)C[C@]5(C)[C@H]4CC[C@]3(C)[C@H]2OC(=O)CC)CCCCC1 the “activity change, negative = inhibition” value was -0.881% (inactive).
CCc1cccc2c(CCO)c[nH]c12 was tested, and the “activity change, negative = inhibition” value was 2.38% (inactive).
With CN1CCCN=C1/C=C/c1cccs1 the “activity change, negative = inhibition” value was -0.981% (inactive).
With Nc1c[n+](N2CCOCC2)no1 the Potency was “inactive”.
For COC(=O)c1c(Cl)c(Cl)c(C(=O)OC)c(Cl)c1Cl, the “activity change, negative = inhibition” value was -5.54% [at 104 µM] (inactive).
For CCOC(=O)C(O)c1ccccc1 (stereo not given), the “activity change, negative = inhibition” value was 0.857% (inactive).
With Cc1c(F)cc2c(=O)c(C(=O)O)cn3c2c1CCC3C (stereo not given) the “activity change, negative = inhibition” value was -5.05% (inactive).
In the case of NC(=O)NS(=O)(=O)c1ccc(Cl)cc1, the “activity change, negative = inhibition” value was 2.8% (inactive).
For Nc1nc2ccccc2n1Cc1ccc(F)cc1, the “activity change, negative = inhibition” value was 3.02% (inactive).
With COC(=O)c1cc(S(N)(=O)=O)ccc1OC the “activity change, negative = inhibition” value was 4.17% (inactive).
With CCCN(CCC)C(=O)C(CCC(=O)OCCCN1CCN(CCOC(=O)Cc2c(C)n(C(=O)c3ccc(Cl)cc3)c3ccc(OC)cc23)CC1)NC(=O)c1ccccc1 (stereo not given) the “activity change, negative = inhibition” value was -13% (inactive).
For CCCCCCCCCCCCCCCCCCN(C)C, the “activity change, negative = inhibition” value was -11.6% (inactive).
N=C(N)c1ccc(OCCCOc2ccc(C(=N)N)cc2)cc1 was tested, and the “activity change, negative = inhibition” value was -1.53% (inactive).
In the case of CN1CCC(=C2c3ccccc3CCc3cccnc32)CC1, the “activity change, negative = inhibition” value was -0.254% (inactive).
In the case of CCCCCN(CCCOC)C(=O)C(CCC(=O)O)NC(=O)c1ccc(Cl)c(Cl)c1 (stereo not given), the “activity change, negative = inhibition” value was -0.0102% (inactive).
With CCC(CN)=C(c1ccccc1)c1ccccc1 the “activity change, negative = inhibition” value was -4.2% (inactive).
With CCCCCCCCCCCC[N+](C)(C)Cc1ccccc1 the “activity change, negative = inhibition” value was -9.06% (inactive).
For CC(=O)OCC(=O)Nc1cc(C#N)cc(NC(=O)COC(C)=O)c1Cl, the “activity change, negative = inhibition” value was -1.09% (inactive).
For COc1ccc2nc(SCc3ncc(C)c(OC)c3C)[nH]c2c1, the “activity change, negative = inhibition” value was -0.0847% (inactive).
Nc1ncnc2nc[nH]c12 was tested, and the “activity change, negative = inhibition” value was -3.53% (inactive).
For CN(C(=O)C(Cl)Cl)c1ccc(OC(=O)c2ccco2)cc1, the “activity change, negative = inhibition” value was -3.07% (inactive).
With COc1c(N2C[C@@H]3CCCN[C@@H]3C2)c(F)cc2c(=O)c(C(=O)O)cn(C3CC3)c12 the Potency was 14.4 µM (active).
With CC[N+]1(CC)CCC(=C(c2ccccc2)c2ccccc2)C1C (stereo not given) the “activity change, negative = inhibition” value was -0.848% (inactive).
With CC1(C)O[C@@H]2C[C@H]3[C@@H]4C[C@H](F)C5=CC(=O)C=C[C@]5(C)[C@@]4(F)[C@@H](O)C[C@]3(C)[C@]2(C(=O)CO)O1 the “activity change, negative = inhibition” value was 1.39% (inactive).
O=C1Cc2cc(Cl)ccc2N1 was tested, and the “activity change, negative = inhibition” value was -0.748% (inactive).
For O=C(CCOCCOCCOCCOCCC(=O)Nc1c(I)cc(I)c(C(=O)O)c1I)Nc1c(I)cc(I)c(C(=O)O)c1I, the “activity change, negative = inhibition” value was -6.27% (inactive).
For CCCCOC(=O)CCCCCCCCC(=O)OCCCC, the “activity change, negative = inhibition” value was -1.19% (inactive).
With O=C(COCCOCCOCC(=O)Nc1c(I)cc(I)c(C(=O)O)c1I)Nc1c(I)cc(I)c(C(=O)O)c1I the “activity change, negative = inhibition” value was -5.67% (inactive).
CC[N+](CC)(CC)CCOC(=O)C(C1CCCC1)C1CCCC1 was tested, and the “activity change, negative = inhibition” value was -1.55% (inactive).
